# Screening results (PubChem BioAssay)
# Only a selection was taken, and hits are over-represented in it overall.
# mHTT-CaM PPI inh: mutant huntingtin-calmodulin interaction inhibitors – biochemical, AlphaScreen, primary screen. AlphaScreen His-mHTT/GST-CaM binding, luminescence. inhibition, % at 15 µM. 3.6% of 190,000 active. AID 1671202, 2021;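 note: 0% = both proteins with DMSO and 100% = one protein alone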
# Target sequence (P42858 whole entry, looked up, stated change not applied): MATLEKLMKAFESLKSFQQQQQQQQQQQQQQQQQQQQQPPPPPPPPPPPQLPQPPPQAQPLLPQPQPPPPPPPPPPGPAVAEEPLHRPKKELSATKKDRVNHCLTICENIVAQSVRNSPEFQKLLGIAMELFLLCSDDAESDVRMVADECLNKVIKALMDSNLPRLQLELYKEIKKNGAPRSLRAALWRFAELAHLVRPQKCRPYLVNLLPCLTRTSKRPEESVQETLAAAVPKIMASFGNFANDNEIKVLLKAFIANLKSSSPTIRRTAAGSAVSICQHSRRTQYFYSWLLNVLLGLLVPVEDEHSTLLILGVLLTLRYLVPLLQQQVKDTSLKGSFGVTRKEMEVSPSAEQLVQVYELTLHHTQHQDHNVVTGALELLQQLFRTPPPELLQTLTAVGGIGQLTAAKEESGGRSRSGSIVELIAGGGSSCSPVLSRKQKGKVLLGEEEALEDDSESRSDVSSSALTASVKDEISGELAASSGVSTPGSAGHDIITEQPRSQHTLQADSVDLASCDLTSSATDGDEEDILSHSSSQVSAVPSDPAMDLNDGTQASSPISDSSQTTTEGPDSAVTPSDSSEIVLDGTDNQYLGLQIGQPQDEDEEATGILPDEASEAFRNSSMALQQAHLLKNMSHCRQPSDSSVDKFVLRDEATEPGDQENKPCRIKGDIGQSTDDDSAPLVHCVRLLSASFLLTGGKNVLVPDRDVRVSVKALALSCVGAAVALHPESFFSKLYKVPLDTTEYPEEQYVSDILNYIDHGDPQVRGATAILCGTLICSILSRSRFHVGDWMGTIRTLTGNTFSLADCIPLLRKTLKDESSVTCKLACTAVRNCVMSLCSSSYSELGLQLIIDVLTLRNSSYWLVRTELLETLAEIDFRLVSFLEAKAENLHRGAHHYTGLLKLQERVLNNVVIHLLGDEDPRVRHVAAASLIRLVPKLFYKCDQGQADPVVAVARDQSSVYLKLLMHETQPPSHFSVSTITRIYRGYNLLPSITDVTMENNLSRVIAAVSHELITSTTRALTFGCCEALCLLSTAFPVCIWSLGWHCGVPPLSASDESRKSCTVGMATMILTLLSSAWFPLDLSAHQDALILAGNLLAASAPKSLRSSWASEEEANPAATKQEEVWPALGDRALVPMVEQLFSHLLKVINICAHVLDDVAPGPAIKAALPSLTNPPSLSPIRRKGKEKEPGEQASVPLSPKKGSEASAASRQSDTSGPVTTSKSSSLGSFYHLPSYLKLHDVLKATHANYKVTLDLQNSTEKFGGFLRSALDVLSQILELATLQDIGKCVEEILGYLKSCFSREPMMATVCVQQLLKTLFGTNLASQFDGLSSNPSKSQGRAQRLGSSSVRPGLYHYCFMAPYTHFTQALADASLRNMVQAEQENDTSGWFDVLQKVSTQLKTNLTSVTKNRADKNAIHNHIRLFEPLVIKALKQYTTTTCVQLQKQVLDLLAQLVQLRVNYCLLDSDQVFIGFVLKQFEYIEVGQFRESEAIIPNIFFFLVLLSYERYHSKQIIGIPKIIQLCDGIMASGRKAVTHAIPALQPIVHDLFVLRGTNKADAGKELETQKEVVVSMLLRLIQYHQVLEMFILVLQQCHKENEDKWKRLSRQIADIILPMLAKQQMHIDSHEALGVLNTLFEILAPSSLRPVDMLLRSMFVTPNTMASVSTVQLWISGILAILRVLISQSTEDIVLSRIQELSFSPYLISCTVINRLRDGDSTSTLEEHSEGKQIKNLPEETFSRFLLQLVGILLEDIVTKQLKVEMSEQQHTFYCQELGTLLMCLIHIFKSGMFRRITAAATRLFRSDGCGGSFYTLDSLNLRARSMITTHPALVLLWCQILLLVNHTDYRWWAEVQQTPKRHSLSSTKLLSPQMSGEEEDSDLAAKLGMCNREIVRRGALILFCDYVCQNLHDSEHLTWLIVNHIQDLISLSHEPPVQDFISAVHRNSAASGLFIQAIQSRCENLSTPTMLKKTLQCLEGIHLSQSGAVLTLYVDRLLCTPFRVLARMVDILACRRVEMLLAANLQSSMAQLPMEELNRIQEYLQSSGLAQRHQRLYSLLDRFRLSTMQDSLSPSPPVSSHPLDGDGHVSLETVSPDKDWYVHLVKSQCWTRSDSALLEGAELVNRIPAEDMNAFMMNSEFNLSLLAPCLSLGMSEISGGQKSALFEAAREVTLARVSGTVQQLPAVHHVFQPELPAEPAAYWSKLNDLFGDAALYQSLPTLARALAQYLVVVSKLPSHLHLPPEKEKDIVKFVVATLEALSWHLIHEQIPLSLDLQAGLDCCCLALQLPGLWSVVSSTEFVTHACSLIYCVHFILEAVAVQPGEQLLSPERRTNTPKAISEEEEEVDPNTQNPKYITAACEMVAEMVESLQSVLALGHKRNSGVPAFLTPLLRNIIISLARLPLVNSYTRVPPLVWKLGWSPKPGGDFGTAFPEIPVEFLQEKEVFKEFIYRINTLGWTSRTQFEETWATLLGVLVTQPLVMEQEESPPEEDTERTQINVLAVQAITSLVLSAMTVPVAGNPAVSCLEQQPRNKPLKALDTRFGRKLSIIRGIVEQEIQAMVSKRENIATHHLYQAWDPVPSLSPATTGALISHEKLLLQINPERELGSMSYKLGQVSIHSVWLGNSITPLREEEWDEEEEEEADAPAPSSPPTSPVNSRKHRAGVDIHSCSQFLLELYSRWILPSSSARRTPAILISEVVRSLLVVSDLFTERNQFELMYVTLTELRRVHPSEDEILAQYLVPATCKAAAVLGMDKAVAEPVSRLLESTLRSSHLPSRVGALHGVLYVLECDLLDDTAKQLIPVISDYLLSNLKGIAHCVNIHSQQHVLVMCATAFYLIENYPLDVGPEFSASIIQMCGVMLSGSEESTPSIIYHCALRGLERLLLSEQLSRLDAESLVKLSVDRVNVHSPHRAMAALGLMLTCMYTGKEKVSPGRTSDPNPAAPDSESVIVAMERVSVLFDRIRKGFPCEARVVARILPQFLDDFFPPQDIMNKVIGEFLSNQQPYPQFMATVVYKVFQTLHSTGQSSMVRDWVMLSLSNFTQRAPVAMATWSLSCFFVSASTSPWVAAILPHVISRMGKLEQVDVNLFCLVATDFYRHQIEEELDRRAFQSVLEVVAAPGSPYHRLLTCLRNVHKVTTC
# Pf apPOL block: Pf-apPOL inhibitors, biochemical, fluorescence; inhibition, % at 10 µM; Plasmodium falciparum apicoplast DNA polymerase (apPOL); Recombinant Pf-apPOL, molecular beacon fluorescence, 1.5 h; AID 1794808, 2022; 0.25% of 210,000 active
# The depositor's hits bear a star; / = no result given; ! = not confirmed by another sample. Cut-off read from the data, not from the text of the source: active = inhibition above about 50%; inactive = the rest.
SMILES,mHTT-CaM PPI inh,Pf apPOL block
COc1ccc(Cn2c(Oc3ccccc3)nc3c2c(=O)n(C)c(=O)n3C)cc1,-6,1
O=C(CSc1nccn1-c1ccccc1)Nc1cc(C(F)(F)F)ccc1Cl,13,-8
Cc1ccnc(OCC(=O)Nc2cc(C(F)(F)F)ccc2Cl)n1,-6,1
COc1ccc(C2=NC3(CCCCC3)N(CC(=O)Nc3ccc(Cl)cc3)C2=O)cc1,-6,-9
Cc1ccc(C)c(OCC(=O)NC2CC(C)(C)NC(C)(C)C2)c1,-1,-1
Cc1ccccc1Nc1nccc(C2CCCN(C(=O)C3CC3)C2)n1 (stereo not drawn),3,-4
Cc1c(Cl)cccc1S(=O)(=O)NCCC1CCN(C(=O)c2ccccc2)CC1,53*,0
CCN1CCn2cc(C(=O)NCc3ccc(C(F)(F)F)cc3)nc2C1,97*,-13
COc1ccccc1N1CCN(CC(O)COc2cccc3ccccc23)CC1 (stereo not drawn),23,-7
Nc1ccc(-c2c3ccccc3nc3cc(N)ccc23)cc1,100*,-1
Oc1ccc2nc(-c3ccccc3)[nH]c2c1,9,7
N#Cc1cccc(C(=O)NCC#CCN2CCc3ccccc3C2)c1,0,-2
CCc1onc(C)c1C1CCCN1C(=O)c1ccc(F)cc1 (stereo not drawn),0,-1
CS(=O)(=O)NCc1cccnc1Oc1ccccc1,2,0
O=C(Nc1ccc(N2CCCC2)cc1)c1ccccc1F,88*,-5
O=C(c1cccc(F)c1)N(CCCn1ccnc1)c1nc2c(F)cccc2s1,26,-7
CCSc1nnc2c(n1)OC(c1ccc(C(=O)O)cc1)Nc1ccccc1-2 (stereo not drawn),5,-9
Cn1c(=O)n(C)c2cc(N=Cc3ccc(Br)c([N+](=O)[O-])c3)ccc21,29,-5
COc1cc(C)c(C)cc1S(=O)(=O)NCCCc1ccc(N(C)C)cc1,57*,-8
Cc1ccc(NC(=O)Cn2ccc3c(=O)[nH]ccc32)cc1C,16,31
COC(=O)c1cccc(NC(=O)N2CC3CCCN3c3ccccc32)c1 (stereo not drawn),69*,-2
COc1cccc(-n2c(SCC(=O)N3CCCC3)nc3n[nH]c(C)c3c2=N)c1,20,-2
O=C(Nc1c2c(nn1-c1ccc(F)cc1)CSC2)c1ccco1,79*,-7
COc1ccc(-c2nc3ccccn3c2NC(=O)C2CCCCC2)cc1OC,59*,-5
O=C(c1n[nH]c2c1CCCC2)N1CCc2c(nc3cc(-c4ccccc4Cl)[nH]n3c2=O)C1,59*,-4
SMILES,mHTT-CaM PPI inh,Pf apPOL block
COc1ccc(C=Nc2cccc(N=Cc3ccc(OC)c(OC)c3)c2)cc1OC,74*,-4
C=C1SC(Nc2cccc(Cl)c2C)=NC1(C)C,/,-12
Brc1ncnc2nc[nH]c12,-5,/
Cc1ccc(Cl)cc1NC(=O)CN(C)S(=O)(=O)c1ccc2[nH]c3c(c2c1)CCCC3,42,-2
CC1CCCN(C(=O)COc2ccc(Cl)cc2)C1 (stereo not drawn),-9,-5
COc1ccc(OC)c(CNc2cc([N+](=O)[O-])ccc2OC)c1,-3,22
Cc1cc(NC(=O)c2csc3c2CCCC3)ccc1Br,-20,-1
Cn1c(N2CCCC(C(=O)NCCC3=CCCCC3)C2)cc(=O)n(C)c1=O (stereo not drawn),11,0
Cc1cc(OCC(=O)Nc2cc(F)ccc2C)nc(N2CCCC2)n1,-6,0
Clc1ccccc1CN1CCc2nc(Nc3ccc4c(c3)OCCO4)ncc2C1,78*,4
O=C(CN1CCN(c2ccc(F)cc2)CC1)Nc1cccnc1Cl,0,0
CCN(CC)CCC(c1ccc(N(C)C)cc1)c1c(OC)cc(OC)c2c1OC(=O)CC2c1ccc(N(C)C)cc1 (stereo not drawn),101*,0
COCc1[nH]nc2c1C(c1ccc3c(c1)OCO3)C(C#N)=C(N)O2 (stereo not drawn),-2,-6
O=C(Cc1cccs1)Nc1cccn2nc(C3CC3)nc12,35,61*
CCCc1c(C(=O)Nc2ccc(S(=O)(=O)Nc3nc(C)cc(C)n3)cc2)cnn1-c1ccccc1,/,-24
OCCCn1c(-c2ccc(I)cc2)csc1=Nc1ccccc1,70*,-5
O=[N+]([O-])c1ccc(CNc2ccc3c(c2)CCC3)s1,84*,7
Cc1c(CCOC(=O)C23CC4CC(CC(C)(C4)C2)C3)sc[n+]1CC(=O)c1ccccc1,99*,-1
O=C(Nc1cccc(F)c1)N1CC2CCCN2c2ccccc21 (stereo not drawn),46,-3
CC(C)CC(C(=O)Nc1cccc(Cl)c1)N1C(=O)c2ccccc2C1=O (stereo not drawn),63*,1
CC(=O)N1CCc2[nH]c3ccc(C(=O)NCc4ccc(F)cc4)cc3c2C1,72*,4
Cc1ccccc1Cn1c(CNC(=O)Cc2ccccc2)nc2ccccc21,-12,5
O=C1NC(=S)SC1=Cc1ccc(Sc2ccc(Cl)cc2)c([N+](=O)[O-])c1,/,69*
C1=Cc2ccccc2N2CC(c3ccc4ccccc4c3)N=C12 (stereo not drawn),/,-9
O=C1CN(C(=O)c2ccc(F)cc2)C(c2ccc(F)cc2)c2cc(F)ccc2N1 (stereo not drawn),3,-10
SMILES,mHTT-CaM PPI inh,Pf apPOL block
COc1ccc(CN2CC[C@H]3C=CC[C@@H](C(=O)Nc4ccc(Cl)c(C(F)(F)F)c4)[C@H]3C2=O)cc1OC,56*,-7
CCOc1ccc(CC(=O)N2CC3CC(NC(=O)c4cccs4)C2C3)cc1 (stereo not drawn),0,-5
CCC(C(=O)Nc1ccc([N+](=O)[O-])cc1Cl)c1ccccc1 (stereo not drawn),-1,3
O=C(O)CCN1C(=O)C(=Cc2ccc([N+](=O)[O-])o2)SC1=S,44,50*
COc1ccccc1C1CC(c2ccc(Br)cc2)=NN1C(=O)CCC(=O)O (stereo not drawn),10,-1
COc1ccc(NC(=O)c2nc(C(C)C)oc2C)cc1C(F)(F)F,-5,-1
COc1ccc(CC(=O)N2CCC(c3cnn(-c4ccccc4)c3)CC2)cc1,6,-4
CCc1sc(-c2cc3cc([N+](=O)[O-])ccc3oc2=O)nc1-c1ccccc1,12,0
c1cc(CN2CCCC(c3n[nH]c(C4CC4)n3)C2)ccn1 (stereo not drawn),-5,-2
COc1ccc(C2(C(=O)NCc3ccccc3Cl)CCCC2)cc1OC,-6,-2
O=[N+]([O-])c1ccc(N2CCOCC2)nc1,-5,-2
CC1CC(C)CN(S(=O)(=O)c2cc(C(=O)Nc3cccc(Cl)c3)ccc2F)C1 (stereo not drawn),-4,2
COc1ccc(C2C3=C(CC(C)(C)CC3=O)N=C3c4ccccc4C(=O)C32)cc1OC (stereo not drawn),64*,3
COc1ccc(/C=C2\SC(=O)N(CN3CCOCC3)C2=O)c(OC)c1,28,-1
COc1cc(/C=C2/SC(c3ccc(C)cc3)=NC2=O)cc(OC)c1O,42,5
COc1ccc(N=Cc2c(O)n(-c3ccccc3OC)c(=O)c3ccccc23)cc1OC,5,-1
COc1ccc(C(C)NC(=O)c2cc3c(s2)CN(C2CCCC2)C3)cc1OC (stereo not drawn),9,0
Cc1nn2c(=O)/c(=C/c3ccco3)sc2nc1=O,-1,-2
Cc1nc2cc(NC(=O)Cc3csc(NC(=O)c4ccc(=O)[nH]c4)n3)ccc2s1,59*,9
Cc1ccc(C(=O)O)cc1-c1ccc(/C=C2/NC(=O)NC2=O)o1,15,0
